This is a sample that favours compounds with a hit; in the whole collection about 6.8% have one here.
Pf Dd2 growth = P. falciparum Dd2 growth inhibition; 94,000 tested, 2.3% active; SYBR Green, 72 h; hits give low values; activity change, % at 10 µM; in the data active means activity change below about -80%; inconclusive means no clear call, values can overlap the other calls
C diff HTS = blocks growth of Clostridium difficile; Clostridium difficile clinical isolate growth, OD600, 24 h; hits give low values; growth activity, negative = inhibition, % at 16 µg/mL (by protocol); 86,000 tested, 0.25% active;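 active means mean growth activity at or below -80% and every replicate also at or below -80%; inconclusive means mean at or below -80% but some replicate above -80%; inactive means mean growth activity above -80%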;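 further: 0% = DMSO wells and -100% = levofloxacin 16 µg/mL wells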
T cruzi growth = T. cruzi proliferation inhibition; T. cruzi beta-gal in NIH3T3, GalScreen luminescence, 90 h; inhibition, % at 8.34 µM; 77,000 tested, 5.9% active;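 active means mean inhibition above about 93%, with at least 55% of replicates each passing it, limit read from the data, passing the limit was not always enough; inconclusive means only one of those two conditions holds; inactive means neither condition holds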
An asterisk follows results filed as active; ? = inconclusive; · = not tested or not shown; ! = a repeat was not active.

SMILES | Pf Dd2 growth | C diff HTS | T cruzi growth
C[C@H](CO)N1C[C@H](C)[C@@H](CN(C)Cc2ccc(C(=O)Nc3ccccc3N)cc2)Oc2ccc(NC(=O)C3CCCCC3)cc2CC1=O | -85* | 4 | 89
C[C@H]1CCCCO[C@H](CN(C)Cc2ccc(Cl)c(Cl)c2)[C@@H](C)CN([C@@H](C)CO)C(=O)c2cc(NC(=O)Cc3ccccc3)ccc2O1 | -85* | 7 | 68
C[C@@H]1CN([C@@H](C)CO)C(=O)c2c(c3ccccc3n2C)-c2ccccc2CO[C@H]1CN(C)C(=O)Nc1ccccc1C(F)(F)F | -90* | 10 | ·
C[C@@H]1CN([C@@H](C)CO)C(=O)c2cccc(N(C)C)c2O[C@@H]1CN(C)C(=O)Nc1cccc2ccccc12 | -83* | -2 | 63
Cc1ccc(S(=O)(=O)N(C)C[C@@H]2Oc3c(NC(=O)CCCCCC(=O)Nc4ccccc4N)cccc3C(=O)N([C@H](C)CO)C[C@H]2C)cc1 | -61 | 2 | ·
COc1ccccc1CN1[C@@H](CO)[C@@H]2c3ccccc3N(C(=O)C3CCCC3)C[C@@H]21 | -8 | 15 | 7
COc1ccc(-c2cc3c(c(-c4ccc(Oc5ccccc5)cc4)n2)[Si](C(C)C)(C(C)C)OC3)cn1 | · | -2 | ·
CCNC(=O)C[C@H]1CC[C@H]2[C@@H](COC[C@H](O)CN2C(=O)C2CCOCC2)O1 | · | -8 | -66
COc1cccc(NC(=O)N(C)C[C@@H]2Oc3cc(C#Cc4ccncc4)ccc3S(=O)(=O)N([C@@H](C)CO)C[C@H]2C)c1 | -56 | 1 | -42
C[C@H](CO)N1C[C@H](C)[C@@H](CN(C)CC2CCCCC2)Oc2ccc(NC(=O)Nc3ccc(F)cc3)cc2CC1=O | -90* | 19 | 50
Cc1ccc(S(=O)(=O)N(C)C[C@H]2Oc3ccc(NC(=O)Cc4cn(C)c5ccccc45)cc3C(=O)N([C@H](C)CO)C[C@@H]2C)cc1 | -83* | -1 | 26
C/C=C/c1ccc2c(c1)O[C@@H](CN(C)C(=O)Cc1ccncc1)[C@H](C)CN([C@@H](C)CO)S2(=O)=O | -77 | -4 | 59
Cc1ccc(S(=O)(=O)N(C)C[C@H]2OCCCC[C@H](C)Oc3ccc(NC(=O)Nc4cccc5ccccc45)cc3C(=O)N([C@H](C)CO)C[C@H]2C)cc1 | -79 | 1 | ·
Cc1noc(C)c1C(=O)N(C)C[C@H]1OCc2ccccc2-c2c(n(C)c3ccccc23)C(=O)N([C@H](C)CO)C[C@H]1C | 7 | -1 | 10
CNC[C@@H]1Oc2ncc(C#Cc3cccc(OC)c3)cc2C(=O)N([C@H](C)CO)C[C@@H]1C | -21 | 3 | 35
C[C@@H]1CN([C@@H](C)CO)S(=O)(=O)c2ccc(-c3ccncc3)cc2O[C@@H]1CN(C)C(=O)C1CCCCC1 | -9 | -1 | 47
CO[C@@H]1CN(C)C(=O)c2ccc(NS(=O)(=O)c3ccccc3F)cc2OC[C@@H](C)NC[C@@H]1C | 38 | 0 | ·
C[C@@H]1CN([C@H](C)CO)C(=O)CCCn2cc(nn2)CO[C@H]1CN(C)C(=O)Nc1ccccc1 | -8 | 1 | 26
N#C[C@@H]1[C@H](c2ccc(C3=CCCCC3)cc2)[C@@H](CO)N1S(=O)(=O)c1ccccc1 | -14 | 0 | 38
Cc1ccc(S(=O)(=O)N(C)C[C@H]2Oc3c(NC(=O)CCCCCC(=O)Nc4ccccc4N)cccc3C(=O)N([C@H](C)CO)C[C@H]2C)cc1 | -90* | -13 | ·
Cc1noc(C)c1S(=O)(=O)Nc1ccc2c(c1)C(=O)N([C@H](C)CO)C[C@@H](C)[C@@H](CN(C)C(=O)Nc1cccc3ccccc13)OCCCC[C@@H](C)O2 | -88* | 5 | 83
CO[C@H]1CN(C)C(=O)c2ccc(NS(=O)(=O)c3cn(C)cn3)cc2OC[C@@H](C)N(Cc2cccc(F)c2)C[C@H]1C | 2 | -10 | -24
Cc1ccc(-c2cnc3c(c2)C(=O)N([C@@H](C)CO)C[C@@H](C)[C@H](CN(C)C(=O)c2ccc(F)cc2)O3)cc1 | 15 | · | 7
C[C@@H]1CN([C@H](C)CO)C(=O)c2cccc(NC(=O)Nc3cccc4ccccc34)c2O[C@@H]1CN(C)C(=O)Nc1ccc2c(c1)OCO2 | -83* | 6 | 80
CO[C@@H]1CN(C)C(=O)c2ccc(NC(=O)NC(C)C)cc2OC[C@@H](C)N(C(=O)C2CCC2)C[C@H]1C | 60 | -1 | ·
SMILES | Pf Dd2 growth | C diff HTS | T cruzi growth
C[C@H](CO)N1C[C@H](C)[C@@H](CN(C)Cc2ccc3c(c2)OCO3)Oc2c(NC(=O)CCCCCC(=O)Nc3ccccc3N)cccc2C1=O | -85* | -6 | ·
Cc1ccc(S(=O)(=O)Nc2ccc3c(c2)C(=O)N([C@H](C)CO)C[C@H](C)[C@@H](CN(C)Cc2ccc(C(F)(F)F)cc2)OCCCC[C@H](C)O3)cc1 | -50 | 19 | ·
C[C@@H]1CN([C@@H](C)CO)C(=O)Cc2cc(NS(=O)(=O)c3ccccc3)ccc2O[C@H]1CN(C)S(=O)(=O)c1cccs1 | -35 | -6 | 20
Cc1ccc(S(=O)(=O)Nc2ccc3c(c2)CC(=O)N([C@@H](C)CO)C[C@@H](C)[C@H](CN(C)CC2CC2)O3)cc1 | -37 | -3 | -69
COc1ccccc1C#Cc1ccc2c(c1)O[C@H](CN(C)Cc1cccnc1)[C@H](C)CN([C@@H](C)CO)S2(=O)=O | -32 | 12 | ·
COc1ccc(S(=O)(=O)Nc2ccc3c(c2)C(=O)N([C@@H](C)CO)C[C@H](C)[C@H](CN(C)C(=O)Nc2cccc4ccccc24)OCCCC[C@@H](C)O3)cc1 | -82* | -7 | ·
CC(C)C#Cc1cnc2c(c1)C(=O)N([C@H](C)CO)C[C@@H](C)[C@H](CN(C)C(=O)Nc1ccc(F)cc1)O2 | -41 | -3 | 63
N#C[C@H]1[C@H](c2ccc(C#Cc3ccccc3F)cc2)[C@H](CO)N1C(=O)c1cccnc1 | -87* | 4 | 91
O=C(C[C@@H]1CC[C@@H](NS(=O)(=O)c2ccccc2F)[C@@H](CO)O1)NCCCN1CCOCC1 | 9 | · | 17
C[C@@H]1CN([C@H](C)CO)C(=O)c2cc(NC(=O)Nc3ccc(F)cc3)ccc2O[C@H]1CN(C)Cc1ccc(-c2ccccc2)cc1 | 9 | 2 | 48
O=C(Nc1cc(F)ccc1F)N1CCCCN2[C@@H](CO)[C@@H](c3ccc(C4=CCCCC4)cc3)[C@@H]2C1 | -70 | -95* | -27
C[C@@H]1CN([C@H](C)CO)C(=O)c2cc(-c3cncnc3)cnc2O[C@@H]1CN(C)C(=O)CN1CCOCC1 | 14 | · | ·
C[C@H](CO)N1C[C@H](C)[C@H](CN(C)Cc2cccc(F)c2)Oc2ncc(C3=CCCCC3)cc2C1=O | 3 | 26 | ·
COc1ccc2c3c([nH]c2c1)[C@H](CO)N(Cc1cc(F)ccc1F)CC31CCN(C(C)=O)CC1 | -90* | 6 | ·
C[C@@H]1CCCCO[C@@H](CN(C)S(=O)(=O)c2cn(C)cn2)[C@H](C)CN([C@@H](C)CO)C(=O)c2cc(NS(=O)(=O)c3ccc(Cl)cc3)ccc2O1 | -14 | 1 | -8
C[C@H](CO)N1C[C@H](C)[C@H](CN(C)Cc2ccc(C(=O)Nc3ccccc3N)cc2)Oc2ccc(NC(=O)Nc3ccccc3)cc2C1=O | -70 | -4 | 42

Screening results (PubChem)
